According to PubChem BioAssay AID1508600 (Functional Genomics Laboratory (NCATS/FGL), 2020):
In all, about 53,000 sequences went through this assay and about 3,700 (7%) were called active.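 How the source made its calls: active means gene knockdowns whose robust z-score for IL-1 alpha signal is at least 2 or at most -2, so actives lie on both sides; inactive means the rest.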 The full list was thinned out, with actives kept by preference.

Assay: Components of the Cytosolic LPS Sensing Pathway: Gene Identification via Genome-wide siRNA Screen;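 further: robust z of the log signal after scaling to non-targeting control siRNA wells of the plate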
Details: RAW264.7 macrophages, IL-1a HTRF, actives lie on both sides, screened at 100 nM (by protocol), cells primed 5 h with Pam3CSK4 first
Procedure, shortened: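 Using IL-1a HTRF as read-out, the screen measured release from RAW264.7 cells after 48h siRNA knockdown (100 nM), 5 h Pam3CSK4 priming and 24 h cytosolic LipidA. Values were expressed relative to negative-control wells as robust z-scores.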

Sequence | z-score
GCUGAUUGCCUCGGAGAAUTT against Shmt1 | -0.0766 (inactive)
GGAGAGUGAUGAACAGAUGTT against Pctp | 2.21 (active)
GGGAGACGGCGAGGUUUUATT against Arl6ip4 | 2.89 (active)
GCUGCACCAUGAAUGAGUCTT against Il4 | 0.819 (inactive)
GCAUAGAGGACUACAACGATT against Optc | 0.329 (inactive)
CCCACUAAGGAACAAAUUGTT against Tex24 | 0.297 (inactive)
GGAAGAUCUACAUCGUGGGTT against Klhl26 | 0.341 (inactive)
GGUUCAAGGGCCAGAUCCUTT against Rpl32 | 0.887 (inactive)
GCGCAUAUUUUAUCAACUCTT against Plcb3 | 0.38 (inactive)
GCGCAAUAAUCAGACGGUUTT against Zhx2 | -0.624 (inactive)
GGAAUCUUUAGACCAUCUCTT against Myh1 | 5.3 (active)
GGCAGUUCAUGUUUAAAGATT against Fgfr1op2 | -0.381 (inactive)
GGACAAAAUUGAACACAAGTT against Pogz | 2.86 (active)
GCUUUUGUGACUCUGCUGATT against Raver1 | -1.41 (inactive)
GGGACGUGCAAUUGUCUGATT against Mfsd6 | 0.0857 (inactive)
GGGUAUCAGUGCCUUCCUGTT against Acads | -1.05 (inactive)
GCAAUUCAGCUUAUAAGCATT against Mterf2 | -2.79 (active)
GGCCAGAUGACCUUGUCAUTT against Sult1e1 | -1.23 (inactive)
GGAGAAAGAGAAAAUCGCUTT against Csnk1g2 | -0.736 (inactive)
GCGAACAGUUGAAUAGAUUTT against Slc25a46 | -0.108 (inactive)
GCUUAUCAUCUCCAGACAGTT against Svop | -0.144 (inactive)
GGAGAACAAAGAUUUCGUGTT against Lhfpl4 | -0.897 (inactive)
GGUGACCACUUUUAUCUGATT against Olah | 0.601 (inactive)
CCCACACAAUUCUCAUGGGTT against Olfr366 | 0.661 (inactive)
GGACGAUAGGACCCAAAGGTT against Sh3tc1 | 0.668 (inactive)
CCAUUCUUGCCUUUGUGCUTT against Cep55 | -1.63 (inactive)
GCUGGAUUCUGGUAAAUGGTT against Eif5a | -0.836 (inactive)
GGAAGUAUGUGUUUCUCAGTT against Prr9 | -2.41 (active)
GGCGGGUAGAUAUCAUGGGTT against Stn1 | 0.902 (inactive)
GGAGGAUCACCCAUCAAAUTT against Oxct1 | -0.083 (inactive)
